Only some compounds are listed: those with a hit (about 4% of all), similar ones and a draw of the others.
MITF TRPM1 inh – inhibitors of MITF-dependent TRPM1 promoter reporter, primary screen, cell-based, SK-MEL-5, single point, luciferase. AID 488899, 2010. inhibition, % at 12.5 µM. SK-MEL-5 TRPM1 promoter luciferase, 24 h. 0.83% of 330,000 active;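 active = mean inhibition across replicates of 60% or more, whatever share of single replicates reaches that level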
LMP1 NFkB inh – EBV LMP1-driven NF-kappaB luciferase reporter inhibitors, primary screen, cell-based, luminescence, single point. LMP1-induced NF-kappaB luciferase reporter cells. AID 504558, 2011. inhibition, % at 12.5 µM. 0.69% of 350,000 active; in the data active = inhibition above about 41%
TROY signal inh – inhibitors of TROY-driven NF-kB signaling, primary screen, Q293 LMP1-TROYcd cells, NF-kB luciferase, uHTS. Q293 LMP1-TROYcd NF-kB luciferase reporter, 4 h. AID 1347056, 2019. 0.98% of 360,000 active. inhibition, % at 10 µM;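 active = compounds whose plate-normalised and pattern-corrected inhibition of the luciferase reporter signal at the single screening dose is 50% or more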
TWEAK-Fn14 inh – inhibitors of TWEAK-Fn14 signaling, primary screen, luciferase reporter cells, uHTS; TWEAK-stimulated Fn14 reporter cells, luciferase luminescence, 8 h; AID 1159606, 2016; inhibition, % at 10 µM; 2% of 360,000 active; in the data active = inhibition above about 50%
HIF-2a inh – HIF-2a reporter inhibitors, primary screen, luminescence, 786-0 RCC cells | 786-0 RCC cells HIF-2a reporter, luciferase luminescence, overnight | inhibition, % at 18.8 µM | 0.72% of 360,000 active;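 active = inhibition of the luminescence signal of 40% or more relative to plate controls, in a single-dose primary screen at 18.75 µM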
Peg3 promoter – Peg3 promoter-driven luciferase inhibitors, primary screen, cell-based, HeLa, luciferase luminescence. AID 588405, 2011. 1.7% of 360,000 active. inhibition, % at 20 µM. HeLa PEG-Prom luciferase reporter, overnight;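 active = inhibition of at least 50% at 20 µM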
A number is an active result; 0 = inactive; - = no result given.

SMILES | MITF TRPM1 inh | LMP1 NFkB inh | TROY signal inh | TWEAK-Fn14 inh | HIF-2a inh | Peg3 promoter
Clc1ccc(-c2ccnc(Oc3ccc4ccccc4c3)n2)cc1 | 0 | 57 | 0 | 0 | 0 | 0
CCCS(=O)(=O)Nc1ccc(Nc2c3ccccc3nc3ccccc23)c(OC)c1 | 75.4 | 42.8 | 0 | 0 | 0 | 0
CCCc1sc(N/N=C/c2ccccn2)nc1-c1ccc(Br)cc1 | 0 | 59 | 0 | 0 | 0 | 0
CC(C)(C)C(=O)Nc1sc2c(c1C#N)CCC2 | 0 | 0 | 0 | 0 | 0 | 0
O=C(c1ccc(Cl)cc1Cl)N1CCOCC1 | 0 | 0 | 0 | 0 | 0 | 0
COCCCNC(=O)C1Cc2cc(S(=O)(=O)N3CCCC3)ccc2N1C(C)=O (stereo not given) | 0 | 0 | 0 | 0 | 0 | 0
Cc1nc2ccccc2c2oc(C(=O)NCC3COc4ccccc4O3)cc12 (stereo not given) | - | 0 | 73.2 | 92.6 | 0 | 0
COc1ccc(-c2cc(-c3ccc(OC)cc3)c(C#N)c(SC)n2)cc1 | 0 | 0 | 0 | 0 | 0 | 0
Cc1cccc(C)c1OCC(=O)NNC(=O)c1ccoc1C | 0 | 0 | - | 51 | 0 | 0
Cc1ccc(-c2cnc(C(O)c3ccc(Cl)c(Cl)c3)[nH]2)cc1 (stereo not given) | - | - | 0 | 0 | 0 | 0
CC(NC(=O)c1ccc(C(=O)c2ccccc2)cc1)c1ccc(S(N)(=O)=O)cc1 (stereo not given) | 0 | 0 | 0 | 0 | 0 | 0
C=CCn1c(SCC(=O)Nc2ccc(Br)cc2)nc(O)c(CC)c1=O | 0 | 0 | 0 | 0 | 0 | 0
CCOC(=O)CSc1nc(N)c(C#N)c(CC(C)C)c1C#N | 0 | 0 | 0 | 0 | 0 | 0
Cc1onc(-c2c(F)cccc2Cl)c1C(=O)Nc1cc(S(=O)(=O)N2CCCCC2)ccc1O | 0 | 0 | 64.3 | 64.2 | 0 | 0
O=C(Nc1ccc(-c2nc3cc(NC(=O)c4cccs4)ccc3o2)cc1)c1cccs1 | 73.4 | 0 | 0 | 0 | 0 | 0
CCOC(=O)N1CCN(C(=O)c2ccc3oc(CCc4ccccc4)nc3c2)CC1 | - | 0 | 0 | 0 | 0 | 0
O=C(N/N=C/c1cccc([N+](=O)[O-])c1)c1cccc2cc[nH]c12 | 0 | 0 | 0 | 0 | 0 | 0
CC(C)C(NC(=O)CCNC(=O)c1ccc(C(C)(C)C)cc1)c1nc2ccccc2[nH]1 (stereo not given) | 0 | 0 | 0 | 0 | 0 | 0
O=C(CSc1ccc(Cl)cc1)N1CCC(c2nc3ccccc3s2)CC1 | 0 | 0 | 0 | 0 | 0 | 0
Cc1ccn2cc(C(=O)Nc3ccc4c(c3)OCCO4)nc2c1 | 0 | 0 | 0 | 62.2 | 0 | 0
COc1ccc(CNC(=O)c2cc3c(C)nc4ccccc4c3o2)c(OC)c1 | - | - | 0 | 0 | 0 | 0
O=C1[C@H]2CCCC[C@H]2C(=O)N1CCCCN1CCN(c2nsc3ccccc23)CC1 | 0 | 61.8 | 0 | 0 | 0 | 0
Cc1ccc(S/C=C\C(=O)c2ccccc2)cc1 | 0 | 0 | 53 | 88 | 0 | 0
CCn1cc(/C=C(\NC(=O)c2ccccc2)C(=O)NCCCn2ccnc2)c2ccccc21 | - | 0 | 0 | 0 | 0 | 0
Cc1ccc(N2C(=O)c3cccc4c([N+](=O)[O-])ccc(c34)C2=O)c2cccnc12 | 74.2 | 0 | 0 | 0 | 0 | 63.5
N=c1n(CCN2CCCCC2)c2ccccc2n1CC(O)c1cccc(Br)c1 (stereo not given) | 0 | 0 | 0 | 0 | 0 | 110
Cc1ccc(N2C(=O)CS/C2=C(\C(Cl)=C(Cl)Cl)[N+](=O)[O-])cc1 | 0 | 0 | 0 | 0 | 0 | 0
N#CCCN(Cc1ccccc1)C(C(=O)NC1CCCCC1)c1cc2ccccc2o1 (stereo not given) | - | - | 0 | 0 | 0 | 0

From PubChem
